We go through two molecules from the supplement of paper PMC8728848.

The full list was thinned out, with the strongest signals kept by preference.

What all share (test): glycan array binding signal (z-score within array); higher = stronger binding
Holding throughout (conditions): glycan notation: IUPAC condensed, linker removed

The target of experiment [1] is Fuc(a1-2)Gal(b1-3)GalNAc(b1-3)Gal(b1-4)Glc. In short, it runs like this: (§1)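 The Consortium for Functional Glycomics database supplied 3228 glycan arrays, of which those lacking an available protein sequence were dropped. The binding signal, a within-array Z-score, was averaged across arrays of the same protein sequence and across linkers. Negative scores can be read as non-binding.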

In experiment [2] the target is Fuc(a1-2)[Gal(a1-4)]Gal(b1-4)GalNAc. In short, it runs like this: as §1
Experiment [3] concerns the target Fuc(a1-2)[GalNAc(a1-3)]Gal(b1-4)Glc. In short, it runs like this:
as §1

The target in a further experiment is Fuc(a1-3)GlcNAc. In short, it runs like this: as §1
In experiment [4] the target is Gal(b1-3)[Fuc(a1-4)]GlcNAc(b1-3)Gal(b1-4)[Fuc(a1-3)]GlcNAc. In outline:
as §1

The target in experiment [5] is Gal(b1-4)GlcNAc(b1-2)Man(a1-3)[Gal(b1-4)GlcNAc(b1-2)Man(a1-6)]Man(b1-4)GlcNAc(b1-4)GlcNAc. In short, it runs like this:
as §1

A further experiment addresses Gal3S(b1-4)Glc6S. In short, it runs like this: as §1
The next experiment has as its target Gal3S6S(b1-4)GlcNAc. In short, it runs like this: as §1
In the next experiment the target is Gal3S6S(b1-4)GlcNAc6S. In short, it runs like this: as §1
Another experiment addresses Gal6S(b1-4)Glc6S. In outline: as §1
For a further experiment, the target named is GlcNAc(b1-3)Gal. In outline:
as §1

In experiment [6] the target is GlcNAc(b1-4)Gal(b1-4)GlcNAc. In outline:
as §1

The target in experiment [7] is Man(a1-2)Man(a1-3)[Man(a1-6)]Man(a1-6)[Man(a1-2)Man(a1-3)]Man(b1-4)GlcNAc(b1-4)GlcNAc. In outline: as §1
Another experiment deals with Man(b1-4)GlcNAc. In short, it runs like this:
as §1

Experiment [8] deals with Neu5Ac(a2-3)Gal(b1-3)GlcNAc. In short, it runs like this:
as §1

Experiment [9] concerns the target Neu5Ac(a2-3)Gal(b1-3)GlcNAc(b1-3)Gal(b1-4)GlcNAc. In short, it runs like this:
as §1

In experiment [10] the target is Neu5Ac(a2-3)Gal(b1-4)[Fuc(a1-3)]GlcNAc. In short, it runs like this:
as §1

In experiment [11] the target is Neu5Ac(a2-3)Gal(b1-4)[Fuc(a1-3)]GlcNAc(b1-3)Gal. In outline:
as §1

In experiment [12] the target is Neu5Ac(a2-6)Gal(b1-4)GlcNAc. In short, it runs like this: as §1
The target of experiment [13] is Neu5Gc(a2-6)Gal(b1-4)GlcNAc. In outline:
as §1

The target of experiment [14] is Fuc(a1-2)[Gal(a1-3)]Gal(b1-4)[Fuc(a1-3)]GlcNAc. In outline: as §1
The next experiment deals with Fuc(a1-4)GlcNAc. In short, it runs like this:
as §1

The target of the next experiment is Gal(a1-3)Gal(b1-4)GlcNAc. In outline: as §1
Experiment [15] concerns the target Gal(b1-3)GalNAc(b1-3)Gal(b1-4)Glc. In outline: as §1
Experiment [16] addresses Gal(b1-4)GalNAc(a1-3)[Fuc(a1-2)]Gal(b1-4)GlcNAc. In short, it runs like this: as §1
Experiment [17] concerns the target Gal(b1-4)GlcNAc(b1-3)Gal(b1-4)Glc. In outline: as §1
For the next experiment, the target named is GalNAc(a1-3)Gal. In short, it runs like this:
as §1

Experiment [18] has as its target GlcNAc(b1-3)[GlcNAc(b1-4)][GlcNAc(b1-6)]GlcNAc. In outline: as §1
Experiment [19] has as its target GlcNAc(b1-4)[GlcNAc(b1-6)]GalNAc. In outline:
as §1

The target in experiment [20] is Man(a1-2)Man(a1-3)[Man(a1-3)[Man(a1-6)]Man(a1-6)]Man(b1-4)GlcNAc(b1-4)GlcNAc. In outline:
as §1

B1: FBG5 (Homo sapiens), Q8NI29 (protein)
chain: MGASVSRGRAARVPAPEPEPEEALDLSQLPPELLLVVLSHVPPRTLLGRCRQVCRGWRALVDGQALWLLILARDHGATGRALLHLARSCQSPARNARPCPLGRFCARRPIGRNLIRNPCGQEGLRKWMVQHGGDGWVVEENRTTVPGAPSQTCFVTSFSWCCKKQVLDLEEEGLWPELLDSGRIEICVSDWWGARHDSGCMYRLLVQLLDANQTVLDKFSAVPDPIPQWNNNACLHVTHVFSNIKMGVRFVSFEHRGQDTQFWAGHYGARVTNSSVIVRVRLS
With B1, the “glycan array binding signal (z-score)” value in [1] is -0.166; in experiment [2], -0.19; in experiment [3], 0.967; with Fuc(a1-3)GlcNAc, 0.417; in experiment [4] it was -0.217; in experiment [5] it was -0.102. Further, the “glycan array binding signal (z-score)” value with Gal3S(b1-4)Glc6S is 0.206; with Gal3S6S(b1-4)GlcNAc, -0.009; in the experiment with Gal3S6S(b1-4)GlcNAc6S, 2.32; in the experiment with Gal6S(b1-4)Glc6S it was 0.548; in the experiment with GlcNAc(b1-3)Gal it was -0.119; in experiment [6], -0.095. The “glycan array binding signal (z-score)” value in experiment [7] was -0.112; with Man(b1-4)GlcNAc, -0.205; in [8], -0.161; in experiment [9], -0.162; in experiment [10], -0.231; in experiment [11], -0.244. In addition, the “glycan array binding signal (z-score)” value in [12] is -0.219; in experiment [13], -0.248.

B2: Alpha-agglutinin (Saccharomyces cerevisiae) (protein)
chain: MFTFLKIILWLFSLALASAININDITFSNLEITPLTANKQPDQGWTATFDFSIADASSIREGDEFTLSMPHVYRIKLLNSSQTATISLADGTEAFKCYVSQQAAYLYENTTFTCTAQNDLSSYNTIDGSITFSLNFSDGGSSYEYELENAKFFKSGPMLVKLGNQMSDVVNFDPAAFTENVFHSGRSTGYGSFESYHLGMYCPNGYFLGGTEKIDYDSSNNNVDLDCSSVQVYSSNDFNDWWFPQSYNDTNADVTCFGSNLWITLDEKLYDGEMLWVNALQSLPANVNTIDHALEFQYTCLDTIANTTYATQFSTTREFIVYQGR
On to B2, for which the “glycan array binding signal (z-score)” value in experiment [1] is 6.41; in experiment [14], -0.112; in experiment [3], 0.558; with Fuc(a1-4)GlcNAc, -0.216; in the experiment with Gal(a1-3)Gal(b1-4)GlcNAc, -0.248; in experiment [15], 8.68. Further, the “glycan array binding signal (z-score)” value in experiment [16] was 0.014; in experiment [17], 3.24; with Gal6S(b1-4)Glc6S, 0.122; with GalNAc(a1-3)Gal, -0.162; in [18], 0.203; in experiment [19], 5.52. Also, the “glycan array binding signal (z-score)” value in experiment [20] is -0.251; in experiment [10], -0.258.
